IL-1B inflam inh – qHTS for Inhibitors of Inflammasome Signaling: IL-1-beta AlphaLISA Primary Screen. THP-1 LPS/ATP IL-1B secretion, AlphaLISA, 16 h; active compounds read low. activity change, % at 57.5 µM. hit rate 4.7% among 360,000; in the data active = activity change below about -50%; inconclusive = mostly about -30% to -49%
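Secreted IL-1B measured by AlphaLISA bead assay after 16 h compound exposure of THP-1 cells; compounds (final up to 57.5 uM) added 1 h before LPS (250 ng/mL) and ATP (1.25 mM) stimulation; lower signal means less secretion.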
ALOX12 inh – Primary qHTS assay for inhibitors of human arachidonate 12S-lipoxygenase (ALOX12): Round 2. Polyunsaturated fatty acid lipoxygenase ALOX12 (Homo sapiens), P18054. purified 12hLO, xylenol orange hydroperoxide absorbance. Potency, µM (series often up to 108 µM), for the others: top-dose activity change, negative = inhibition, hits mostly inhibitors. hit rate 1.1% among 580,000; note: potency is the fitted concentration of half-maximal effect
Target sequence (P18054 whole entry, looked up): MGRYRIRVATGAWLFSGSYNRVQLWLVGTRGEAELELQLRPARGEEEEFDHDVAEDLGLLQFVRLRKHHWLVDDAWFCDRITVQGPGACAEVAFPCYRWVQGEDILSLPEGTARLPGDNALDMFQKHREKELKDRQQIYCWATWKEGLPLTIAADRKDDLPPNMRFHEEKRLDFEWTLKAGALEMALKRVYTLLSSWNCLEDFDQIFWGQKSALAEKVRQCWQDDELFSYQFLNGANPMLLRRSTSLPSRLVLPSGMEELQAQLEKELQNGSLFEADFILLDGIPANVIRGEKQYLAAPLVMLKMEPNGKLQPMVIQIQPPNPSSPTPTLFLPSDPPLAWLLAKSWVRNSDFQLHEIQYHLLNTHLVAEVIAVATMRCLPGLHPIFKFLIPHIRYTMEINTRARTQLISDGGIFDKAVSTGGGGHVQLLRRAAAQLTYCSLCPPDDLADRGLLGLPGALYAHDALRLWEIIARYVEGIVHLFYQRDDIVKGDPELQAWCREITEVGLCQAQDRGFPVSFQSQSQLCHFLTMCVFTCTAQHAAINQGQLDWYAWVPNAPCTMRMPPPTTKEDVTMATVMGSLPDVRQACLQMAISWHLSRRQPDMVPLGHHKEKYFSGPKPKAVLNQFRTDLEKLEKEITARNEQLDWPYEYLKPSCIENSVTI
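Purified human 12hLO at 150 nM in 25 mM Hepes, 0.01% Triton X-100, pH 7.0, preincubated 15 min at room temperature with compound. Reaction started with 40 uM arachidonic acid, 30 min at room temperature. Hydroperoxide measured by Fe-xylenol orange, 573/405 nm absorbance ratio.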
HT1080 IDH1KD tx – qHTS for induction of synthetic lethality in tumor cells producing 2HG: qHTS for the HT-1080-IDH1KD cell line. hit rate 2% among 360,000. HT-1080 IDH1 knockdown viability, ATP luminescence, 48 h. Potency, µM (series often up to 46.1 µM), for inactives: at the top dose activity, negative = toxicity, most hits filed as cytotoxic;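 note: potency is the fitted concentration of half-maximal effect; 0% = DMSO wells and -100% = cell-free medium wells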
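CellTiter-Glo luminescence after 48 h compound exposure at 37 degrees C of IDH1-knockdown HT-1080 cells in 5% FBS RPMI. %Activity scaled between DMSO wells and cell-free media wells, with curves fitted and assigned curve classes.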
HT1080NT lethal – qHTS for induction of synthetic lethality in tumor cells producing 2HG: qHTS for the HT-1080-NT fibrosarcoma cell line | HT-1080-NT fibrosarcoma viability, CellTiter-Glo ATP luminescence, 48 h | Potency, µM (doses to about 46.1 µM), inactives show at the top dose activity, negative = less viability, hits mostly cytotoxic | hit rate 1.6% among 360,000;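 note: NT is the 2HG producing partner of a matched IDH1 knockdown line; potency is the fitted concentration of half-maximal effect; 0% = DMSO-treated cells and -100% = media-only wells without cells; nearly all actives have a fitted effect of over 55% in size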
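Viability by CellTiter-Glo luminescence after 48 h compound exposure at 37C of HT-1080-NT cells (750/well, RPMI, 5% FBS). % activity scaled between DMSO wells and medium-only wells, then curve-fitted and categorized by curve class.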
DT40 TDP1 no CPT – qHTS for Inhibitors of human tyrosyl-DNA phosphodiesterase 1 (TDP1): qHTS in cells in absence of CPT | DT40 Tdp1-/- hTDP1 cells, no CPT, ATP luminescence, 48 h | Potency, µM (series often up to 46.2 µM), for inactives: at the top dose activity change, negative = growth inhibition, actives largely listed as inhibitors | hit rate 15% among 420,000 | AID 686978, 2013; note: potency is the fitted concentration of half-maximal effect; nearly all actives have a fitted effect of over 55% in size
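Chicken DT40 Tdp1-/- cells stably complemented with human TDP1 were seeded at 400 cells/well with DMSO in place of 20 nM camptothecin. After compound pinning, cells grew at least 48 hr at 37 °C; viability read by CellTiter-Glo luminescence.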
DT40 TDP1 CPT – qHTS for Inhibitors of human tyrosyl-DNA phosphodiesterase 1 (TDP1): qHTS in cells in presence of CPT; chicken DT40 Tdp1-/-;hTDP1 cells + 20 nM CPT, ATP luminescence, 48 h; Potency, µM (top dose mostly 46.2 µM), without a hit: at the top dose activity change, negative = growth inhibition, actives largely listed as inhibitors; hit rate 12% among 420,000; AID 686979, 2013; note: potency is the fitted concentration of half-maximal effect; nearly all actives have a fitted effect of over 55% in size
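Cell growth measured by CellTiter-Glo luminescence after a minimum 48 h, 37 C compound exposure with 20 nM CPT in Tdp1-knockout DT40 cells stably expressing hTDP1, seeded 400/well; qHTS titration format.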
The depositor's hits bear a star; u = inconclusive; x = no result shown; [ ] = remark or other dose. The sample as a whole holds a higher share of hits than the screen did. Unless noted, calls come from the whole dose curve; as a rule, active = well fitted curve in the direction sought with a large enough effect; inconclusive = small, poorly fitted or top-dose-only effect, or another doubt; inactive = no such curve, though single readings can be large; an effect the other way counts as inactive or inconclusive. Unless noted, % is set by controls: 0 for no effect and ±100 for the full control effect.

SMILES | IL-1B inflam inh | ALOX12 inh | HT1080 IDH1KD tx | HT1080NT lethal | DT40 TDP1 no CPT | DT40 TDP1 CPT
NC(=O)c1ccsc1NC(=O)CCS(=O)(=O)c1ccccc1 | 13 | -8% | -12% | -11% | u | u
Cc1ccc(NC(=O)Nc2ccccc2OCc2cc(=O)n3cccc(C)c3n2)cc1Cl | x | -6% | x | x | x | x
COc1ccccc1N1CN(Cc2cccnc2)Cn2c1nc(C)c(Cc1ccccc1)c2=O | x | 4% | x | x | x | x
Cc1nn(-c2ccccc2)c(N2CCCC2)c1/C=N/NC(=S)Nc1cc(C(F)(F)F)ccc1Cl | 6 | u | 1% | 6% | u | u
CCOC(=O)CN(C)C(=O)c1cnn(-c2ncc3c(n2)-c2ccccc2CCC3)c1C | x | -1% | x | x | u | 4%[9.04 µM]
C/C(Cn1cnc([N+](=O)[O-])n1)=N\NC(=O)c1ccccc1O | -14 | 8% | 2% | -11% | 2% | 5%
CCCOC(=O)c1cccc(NC(=O)c2c(-c3ccccc3Cl)noc2C)c1 | x | -12% | x | x | 7.3µM* | 7.3µM*
COc1cccc(N=C2NC(=O)/C(=C/c3cc([N+](=O)[O-])ccc3O)S2)c1 | 19 | u | 17% | 11% | 16% | 14%
N#CC1=C2SCC(O)(c3ccccc3)N2C(=O)CC1c1ccccc1 (stereo not drawn) | -11 | -11% | u | 1.3µM* | 1.6µM* | 1.3µM*
CCC(=O)N1CCCc2cc(S(=O)(=O)N3CCC(C(=O)Nc4ccc(F)c(F)c4)CC3)ccc21 | x | -17% | x | x | 12µM* | -87%
N=C1C(c2nc3ccccc3c(=O)[nH]2)=C(O)CN1c1cccc(Cl)c1Cl | x | -6% | x | x | x | x
CCOc1cc(/C=C/c2cccc[n+]2C)ccc1O | 6 | 84% | 6% | 7% | 15% | 2%
CC(=O)N1CCN(c2ccc(NC(=O)c3ccc([N+](=O)[O-])o3)cc2Cl)CC1 | -102* | u | 6.5µM* | 3.3µM* | 0.92µM* | 0.41µM*
COc1ccccc1OCCn1cc(C(C)=O)c2ccccc21 | x | 52% | x | x | x | x
CCC(=O)N1CCN(c2nc(CC)nc3sc4c(c23)CCCC4)CC1 | -23 | 0% | -15% | -28% | u | -27%
COc1cccc(NC(=S)N(CCN2CCCCC2)Cc2ccco2)c1 | u | -2% | -12% | -8% | -18% | u
CCN(Cc1ccccc1)C(=O)c1[nH]c2ccc(OC)cc2c1C | u | 7% | 8% | -7% | u | 10%
CCOC(=O)c1oc2ccccc2c1NC(=O)c1cccc(OC)c1OC | 19 | -7% | u | u | 18µM* | 16µM*
O=C1Cc2ccccc2C(c2ccc(Cl)cc2)N1 (stereo not drawn) | 3 | 1% | -23% | -8% | u | u
CCOC(=O)c1c(C2COc3ccccc3O2)csc1NC(=O)c1ccco1 (stereo not drawn) | -54* | u | 2% | 23% | 11µM* | 14µM*
COc1ccc2oc(=O)c(-c3csc(Nc4ccc(O)cc4)n3)cc2c1 | -91* | u | u | u | 5.8µM* | 3.3µM*
CCOC(=O)Nc1ccc2nc(Sc3ccc(Cl)cc3)sc2c1 | 43 | u | u | u | 5.8µM* | 5.8µM*
Cc1nc2ccc(NC(=O)c3ccc(Br)o3)cc2s1 | -57* | -3% | 1% | -7% | u | -16%
Cc1ccc(Cc2c(C)[nH]c3nc4ccccc4n3c2=O)cc1 | x | 35% | x | x | x | x
COc1cc(C(=O)Nc2nc(-c3ccc(F)cc3)cs2)ccc1OCC(=O)N1CCOCC1 | u | -13% | -3% | -19% | 12µM* | 18µM*
SMILES | IL-1B inflam inh | ALOX12 inh | HT1080 IDH1KD tx | HT1080NT lethal | DT40 TDP1 no CPT | DT40 TDP1 CPT
CCN(CC)CCNC(=O)c1ccc(NC(=O)c2cccc(S(=O)(=O)N3CCc4ccccc43)c2)cc1 | -85* | u | u | u | u | u
CCc1ccc(-n2c(=O)c3cccnc3n2CC(=O)Nc2cc(F)ccc2F)cc1 | x | -1% | x | x | 8.2µM* | 2.6µM*
c1ccc2cc(Sc3ncnc4c3oc3ccccc34)ccc2c1 | -7 | -9% | -1% | -2% | u | u
CCCCN(CC)S(=O)(=O)c1ccc(C(=O)Nc2nnc(CSC)o2)cc1 | 29 | 0% | u | -30% | 15µM* | u
Cc1ccc(CNC(=O)c2c(C)[nH]c3ccccc23)cc1 | x | 5% | x | x | x | x
Cc1ccc(OCc2nc(C3CN(C(=O)c4cc(C)n(C)n4)C3)no2)cc1 | x | 46% | x | x | x | x
CCc1nonc1NC(=O)c1oc2cc(C)c(Cl)cc2c1C | 17 | 6% | 20% | 12% | 9.2µM* | u
Cc1ccc(C)c(OCC(O)Cn2nc(C(N)=O)c3ccccc3c2=O)c1C (stereo not drawn) | x | 55% | x | x | x | x
COc1ccc(OCC(=O)Nc2ccc(OC)c(S(=O)(=O)N3CCCCC3)c2)cc1 | 2 | -1% | u | -18% | 12µM* | 15µM*
O=[N+]([O-])c1ccc(SCCc2ccccn2)cc1 | -7 | u | -19% | 0% | -29% | -15%
